Results as given in the supplement of paper PMC6555819.

Columns and labels:
Experiment in all cases: PBM binding z-score (relative to random genomic background probes); higher = stronger binding; sequences stand for … in GC…GCGATTGACAGCGTAGAATGAAGG
[1] = tested on: FXR:RXRa (NR concentration 270 nM, RXRa partner concentration 90 nM)
Method in brief: (§1)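 Custom Agilent 4×180K protein-binding microarrays carried double-stranded probes, each with a 34-nt variable region. These regions held direct-repeat seeds, single-nucleotide variants, half-site ablations and random human genomic background sequences. Ligand-free nuclear receptor dimers were incubated on the arrays for 1 h, antibodies against each partner (one per run) detected binding, and scanned fluorescence was regression-normalized. Binding z-scores take the random background probes as reference.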

[2] = tested on: LXRa:RXRa (NR concentration 270 nM, RXRa partner concentration 90 nM)
Method in brief: as §1

[3] = tested on: LXRa homodimer (NR concentration 270 nM)
Method in brief: as §1

[4] = tested on: LXRb:RXRa (NR concentration 270 nM, RXRa partner concentration 90 nM)
Method in brief: as §1

[5] = tested on: LXRb homodimer (NR concentration 270 nM)
Method in brief: as §1

[6] = tested on: PPARa:RXRa (NR concentration 270 nM, RXRa partner concentration 90 nM)
Method in brief: as §1

[7] = tested on: PPARg:RXRa (NR concentration 180 nM, RXRa partner concentration 90 nM)
Method in brief: as §1

[8] = tested on: PPARg:RXRa 270nM:90nM, anti-RXR (NR concentration 270 nM, RXRa partner concentration 90 nM)
Method in brief: as §1

[9] = tested on: PPARg:RXRa 30nM:10nM, anti-RXR (NR concentration 30 nM, RXRa partner concentration 10 nM)
Method in brief: as §1

[10] = tested on: PPARg:RXRa 90nM:30nM, anti-RXR (NR concentration 90 nM, RXRa partner concentration 30 nM)
Method in brief: as §1

[11] = tested on: PPARg:RXRa DBDmut IVT, anti-RXR (DBD mutation: RXRa K156A/R161A, NR concentration 270 nM, RXRa partner concentration 90 nM)
Method in brief: as §1

[12] = tested on: PPARg:RXRa IVT, anti-PPARg (NR concentration 270 nM, RXRa partner concentration 90 nM)
Method in brief: as §1

[13] = tested on: PPARg DBDmut:RXRa IVT, anti-PPARg (DBD mutation: PPARg1 K132A/R137A, NR concentration 270 nM, RXRa partner concentration 90 nM)
Method in brief: as §1

[14] = tested on: PPARg DBDmut IVT, anti-PPARg (DBD mutation: PPARg1 K132A/R137A, NR concentration 270 nM)
Method in brief: as §1

[15] = tested on: PPARg homodimer (NR concentration 180 nM)
Method in brief: as §1

[16] = tested on: PXR:RXRa (NR concentration 270 nM, RXRa partner concentration 90 nM)
Method in brief: as §1

[17] = tested on: PXR homodimer (NR concentration 270 nM)
Method in brief: as §1

[18] = tested on: RARa:RXR (NR concentration 270 nM, RXRa partner concentration 90 nM)
Method in brief: as §1

[19] = tested on: RARa homodimer (NR concentration 270 nM)
Method in brief: as §1

[20] = tested on: RARb:RXRa (NR concentration 270 nM, RXRa partner concentration 90 nM)
Method in brief: as §1

| Sequence | PBM binding z-score [1] | PBM binding z-score [2] | PBM binding z-score [3] | PBM binding z-score [4] | PBM binding z-score [5] | PBM binding z-score [6] | PBM binding z-score [7] | PBM binding z-score [8] | PBM binding z-score [9] | PBM binding z-score [10] | PBM binding z-score [11] | PBM binding z-score [12] | PBM binding z-score [13] | PBM binding z-score [14] | PBM binding z-score [15] | PBM binding z-score [16] | PBM binding z-score [17] | PBM binding z-score [18] | PBM binding z-score [19] | PBM binding z-score [20] |
| --- | --- | --- | --- | --- | --- | --- | --- | --- | --- | --- | --- | --- | --- | --- | --- | --- | --- | --- | --- | --- |
| TCTGCTAGGTCAACGATGGTCAGCTTATCTGCTA | 3.6 | 2.98 | -0.083 | 1.77 | -0.302 | 3.38 | 2.43 | 3.06 | 2.06 | 2.59 | 4.15 | 4.27 | 2.31 | 1.16 | 0.812 | 1.76 | -0.682 | 2.5 | -0.672 | 4.22 |
| GGAACGAGGGCATTCGAGTTGATAGGATGGCGAT | 1.38 | 1.66 | -0.255 | -0.172 | -0.504 | 1.12 | 1.01 | 0.531 | -0.182 | -0.00549 | 2.57 | 2.23 | -0.409 | -0.611 | 0.00316 | 3.7 | 1.31 | 0.433 | -0.456 | 1.75 |
| CCGACTGGGGCAGAAAGGTAACCATACCATCCGG | -0.151 | -0.447 | -0.528 | -0.363 | -1.18 | 0.647 | 1.05 | 1.25 | -0.0627 | 0.913 | 1.07 | 1.73 | -0.318 | -1.27 | 0.0459 | -0.419 | -0.488 | -0.0683 | -0.0732 | 0.706 |
| ATCGTAAGGTCGAGGTGAGTATAGAGAAAGGGAA | 2.64 | 1.91 | 0.0142 | 1.68 | 0.624 | 3.02 | 1.53 | 1.72 | 0.505 | 1.27 | -0.153 | 1.72 | 1.12 | 1.14 | 1.07 | 1.68 | 0.189 | 2.17 | 0.395 | 3.22 |
| AGAATCAGGTTAAGATCAGGGAAACAGAATACAT | 0.729 | 0.662 | 0.295 | 0.799 | 0.474 | 1.68 | 1.18 | 1.05 | 0.692 | 0.624 | 2.26 | 2.1 | 1.36 | 1.33 | 1.01 | 0.297 | 1.14 | 0.552 | 1.62 | 1.1 |
| TTACCAAGGTGACGGTCGTTGATCCCTCTGTAGA | 1.07 | 0.963 | -0.313 | 0.464 | -0.534 | 1.5 | 0.654 | 1.29 | 0.738 | 0.929 | 2.39 | 3.64 | 0.228 | -0.126 | 0.25 | 0.252 | -0.877 | 0.759 | -0.412 | 1.82 |
| TTTTGTAGATCAAAGGTTAAGAAAGCCGAAGCCT | 1.35 | 2.03 | 0.327 | 2.09 | 0.386 | 5.08 | 9.51 | 8.59 | 8.23 | 9.36 | 1.61 | 3.98 | 0.975 | 1.12 | 1 | 2.05 | -0.0288 | 3.17 | 0.339 | 2.07 |
| ATATGTAGGTTAGCTGGGGTTATTCAGACTAGGC | 1.74 | 3.29 | 0.848 | 2.56 | 1.44 | 3.94 | 4.22 | 3.82 | 1.45 | 2.9 | 6.78 | 6.18 | 3.12 | 2.79 | 1.88 | 4.02 | 0.969 | 3.11 | 1.26 | 1.38 |
| TCTAGCCGGCCAGAGGGTCACTCAAGAGGTACGG | 1.12 | 0.885 | -0.666 | 1.07 | -1.11 | 2.03 | 0.575 | 1.57 | 1.39 | 1.44 | 0.224 | -0.0177 | -0.893 | -1.23 | 0.24 | 1.48 | -0.354 | 2.24 | -0.43 | 2.08 |
| CAAACTAGGTCACCGGAAGGTCACAGTCCGCATG | 6.17 | 5.52 | 4.03 | 4.77 | 1.26 | 5.9 | 9.97 | 7.71 | 6.06 | 7.55 | 8.58 | 9.08 | 2.66 | 1.61 | 8.88 | 5.64 | 1.29 | 7.62 | 3.12 | 5.42 |
| CAGCCTAGGTCAGGGCCAGTATCGGAGGAACGTT | 1.55 | 0.907 | -0.258 | 0.354 | -1.03 | 1.91 | 0.418 | 0.759 | -0.713 | 0.129 | 1.72 | 1.55 | -1.42 | -1.35 | 0.632 | 0.107 | -1.08 | 0.761 | -0.159 | 3.54 |
| GCTATTTGTTGAAAGGGCAACCGAATGATTCTCG | 0.484 | 0.768 | 0.386 | 0.834 | 0.261 | 1.37 | 0.764 | 1.88 | 0.957 | 1.46 | 0.563 | 0.804 | 0.209 | 0.611 | 1.53 | 0.686 | 0.462 | 1.01 | 1.45 | 1.98 |
| CTCGATAGGTCGTGCTCAGGTGAGTATACCAAAC | 0.909 | 0.843 | -0.342 | 0.951 | -0.454 | 1.82 | 0.11 | 0.394 | -0.186 | -0.0239 | 0.241 | 0.78 | -0.285 | 0.141 | 0.257 | 0.623 | -0.52 | 1.44 | -0.705 | 1.77 |
| ATCTCGAGGTAACCAAGTTCAGTGAATGCCGAAC | 0.65 | 1.14 | 0.25 | 0.608 | -0.105 | 1.25 | 0.211 | 0.361 | -0.167 | 0.304 | 0.433 | 1.72 | 0.594 | 0.0274 | -0.0303 | 3.06 | 2.57 | 1.04 | -0.305 | 1.5 |
